From PubChem BioAssay
A number with no mark means an inactive call. The source made the active and inactive calls. How the calls were made is not given here.

Target: L-lactate dehydrogenase (Plasmodium falciparum (isolate CDC / Honduras)) (UniProt Q27743)
Test: PfLDH activity inhibition – cell lysate, 3D7 strain, counter-screen for P. falciparum growth inhibition project (AID 2304);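 further: 0% = vehicle and 100% = reference inhibitor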
Details: P. falciparum 3D7 crude extract, LDH APAD/NBT absorbance; at 2 µM; hits give high values

Sequence of L-lactate dehydrogenase (Plasmodium falciparum (isolate CDC / Honduras)) (Q27743 whole entry, looked up): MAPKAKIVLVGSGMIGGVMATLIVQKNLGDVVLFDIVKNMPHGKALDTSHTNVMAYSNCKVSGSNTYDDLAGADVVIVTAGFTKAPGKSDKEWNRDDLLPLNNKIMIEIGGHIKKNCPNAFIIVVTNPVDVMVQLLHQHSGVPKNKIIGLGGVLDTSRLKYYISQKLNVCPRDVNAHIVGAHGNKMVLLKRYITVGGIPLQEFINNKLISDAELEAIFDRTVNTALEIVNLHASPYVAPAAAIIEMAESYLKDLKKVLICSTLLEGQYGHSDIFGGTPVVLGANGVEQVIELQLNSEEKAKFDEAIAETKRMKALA

Question: Which inhibition does the source give for `COc1ccc(Cn2c(Nc3cccc(C(F)(F)F)c3)nc3cc(C(=O)NCCN4CCCC4)cnc32)cc1Cl` here?
Answer: 0%

Question: With `O=C(Nc1cccc(C(F)(F)F)c1)c1cc([N+](=O)[O-])cc2cn[nH]c12` as the molecule, how does the inhibition read?
Answer: 3%

Question: With `CSc1nc2cc3c(cc2n1C(=O)c1ccc(C)cc1)OCCO3` as the molecule, how does the inhibition read?
Answer: -6%

Question: For `COc1ccccc1-c1cccc(-c2cccc(NC(=O)c3ccc([N+](=O)[O-])o3)c2)n1`, which inhibition is on record?
Answer: -1%

Question: For `COc1ccc2ncc(C#N)c(CCN3CCC(NCc4cnc5c(c4)OCCO5)CC3)c2n1`, which inhibition is on record?
Answer: -3%

Question: With `C[C@H](N[C@H]1CCCc2c1[nH]c1ccc(Br)cc21)c1ccccc1` as the molecule, how does the inhibition read?
Answer: 4%

Question: With `CS(=O)(=O)n1c(CN2CCN(c3ncc(C(F)(F)F)cc3Cl)CC2)nc2ccccc21` as the molecule, how does the inhibition read?
Answer: -4%

Question: For `O=C(COc1ccccc1)N(Cc1ccc(-c2ccc(CNC3Cc4ccccc4C3)cc2)cc1)C1CCNCC1`, which inhibition is on record?
Answer: -1%

Question: With `CN(C)S(=O)(=O)c1ccc(Nc2nc(NCCC3C=NC=N3)nc3cc[nH]c(=O)c23)cc1` (stereo not given) as the molecule, how does the inhibition read?
Answer: 2%

Question: With `COc1ccc2nccc([C@@H](O)CN3CCC(NCc4nc5c(OCc6ccccc6)cccc5[nH]4)CC3)c2c1` as the molecule, how does the inhibition read?
Answer: 3%

Question: Which inhibition does the source give for `COc1ccc2ncc(F)c(CCN3CCC(NCc4cc(C)c5c(c4)OCCO5)CC3)c2n1` here?
Answer: 0%

Question: For `C[C@H](Cc1ccc(OCCNC[C@H](O)c2cccc(Cl)c2)cc1)NC[C@H](O)c1ccc(Cl)c(Cl)c1`, which inhibition is on record?
Answer: 4%

Question: Which inhibition does the source give for `c1cc(CN2CCc3ccccc3CC2)cc(-c2c[nH]c3nc(NC4CCCC4)ncc23)c1` here?
Answer: -3%

Question: With `CCSc1ccc(C)cc1CON1C(N)=NC(N)=NC1(C)C` as the molecule, how does the inhibition read?
Answer: 0%

Question: For `Cc1ccc(S(=O)(=O)NC2=NC(C)(C)N(OCc3ccc(Cl)c(Cl)c3)C(N)=N2)cc1`, which inhibition is on record?
Answer: 3%

Question: With `CC(C)n1cc2c(ccc3nc(N)nc(N)c32)n1` as the molecule, how does the inhibition read?
Answer: 1%

Question: For `CCN(CC)CCNc1nc(C=Cc2ccc(Cl)cc2)nc2cc3ccccc3cc12`, which inhibition is on record?
Answer: -3%

Question: Which inhibition does the source give for `Cc1cccc(C(=O)N2CCN(Cc3cccc(NC(=O)c4ccco4)c3)CC2)c1` here?
Answer: 1%

Question: For `CC1(CCN2CCC(c3c[nH]c4cnccc34)CC2)CCCc2c(Br)cccc2C1=O` (stereo not given), which inhibition is on record?
Answer: 3%

Question: Which inhibition does the source give for `CC(C)N(CC(=O)c1ccc(O)c(C(=O)O)c1)Cc1ccccc1` here?
Answer: -7%

Question: Which inhibition does the source give for `O=C(COc1ccccc1Cc1ccccc1)Nc1cc(Cl)ccc1-n1cncn1` here?
Answer: -2%

Question: With `Cc1ccccc1C1CCN(c2ccc(C(=O)Nc3ccccc3)cn2)CC1` as the molecule, how does the inhibition read?
Answer: -2%

Question: Which inhibition does the source give for `COc1ccc(CCNC(C)Cc2ccc(C(=O)Nc3ccc(CC(C)NCCc4cccc(Cl)c4)cc3)cc2)cc1` (stereo not given) here?
Answer: -10%

Question: Which inhibition does the source give for `CC1(C)N=C(N)N=C(N)N1OCC1CCCCC1` here?
Answer: 4%

Question: For `Cc1cc(N[C@@H](CC(C)C)C(=O)NCc2cccs2)nc(Nc2ccccc2)n1`, which inhibition is on record?
Answer: 1%

Question: Which inhibition does the source give for `COc1cc(Cc2cnc(N)nc2N)cc(OCCCCCC(N)=O)c1OC` here?
Answer: 0%

Question: With `CCn1ccc2c3c(N)nc(N)nc3ccc21` as the molecule, how does the inhibition read?
Answer: 6%

Question: For `COc1ccc(-c2ccc(NC(=O)c3ccc(C#N)cc3)cc2)cc1CN(C)CCN(C)C`, which inhibition is on record?
Answer: 2%

Question: Which inhibition does the source give for `COCCN1CCC(N(Cc2ccc(-c3ccc(OC(F)(F)F)cc3)cc2)C(=O)Cn2c(CCc3cccc(F)c3F)cc(=O)c3ccccc32)CC1` here?
Answer: -10%

Question: With `CC(C)CCN(Cc1cncn1Cc1ccccc1F)C(=O)c1cncc(-c2ccccc2)c1` as the molecule, how does the inhibition read?
Answer: -5%

Question: For `Nc1cccc(CNCc2ccc(-c3ccc(-c4nc5ccc(F)cc5[nH]4)s3)cc2)c1`, which inhibition is on record?
Answer: 1%

Question: For `CC(C)CC1c2[nH]c3ccccc3c(=O)c2CN1C(=O)OC(C)(C)C` (stereo not given), which inhibition is on record?
Answer: -4%

Question: Which inhibition does the source give for `Cc1cccc(CC(N)=NCCCCCCN=C(N)Cc2cccc(C)c2)c1` here?
Answer: 3%

Question: With `CN1CCN(c2ccnc3ccc(NC(=O)Nc4ccc(-c5ccccc5)cc4)cc23)CC1` as the molecule, how does the inhibition read?
Answer: -7%

Question: With `Cc1ccc2c(OCCN3CCC(Cc4ccc5c(c4)NC(=O)CO5)CC3)cc(F)cc2n1` as the molecule, how does the inhibition read?
Answer: -2%

Question: For `Cc1nn(-c2ccc(Cl)cc2)c2[nH]c(CN3CCN(c4cccc(Cl)c4)CC3)cc(=O)c12`, which inhibition is on record?
Answer: -3%

Question: Which inhibition does the source give for `CC(CN(C)C)C(=O)Nc1cccc(-c2ccc(-c3nc4ccccc4[nH]3)s2)c1` (stereo not given) here?
Answer: 7%

Question: Which inhibition does the source give for `CN1CCN(CCCN(Cc2ccc(-c3cccc(CNCc4ccc5c(c4)OCO5)c3)cc2)C(=O)Nc2ccccc2)CC1` here?
Answer: -7%

Question: Which inhibition does the source give for `Cc1cnc(Nc2ccccc2)nc1N[C@@H](CCCN)C(=O)Nc1ccccc1` here?
Answer: -1%

Question: For `CC(C)(C)SCC(O)Cn1c2ccc(Br)cc2c2cc(Br)ccc21` (stereo not given), which inhibition is on record?
Answer: 1%

Tested on: not listed separately
Test: inhibition of 3D7 malaria parasite growth – strain 3D7 (AID 2306);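 further: 0% = DMSO wells and 100% = chloroquine plus artemisinin control wells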
Details: P. falciparum 3D7 erythrocytic growth, LDH absorbance, 72 h; at 2 µM; hits give high values

Question: With `COc1ccc(Cn2c(Nc3cccc(C(F)(F)F)c3)nc3cc(C(=O)NCCN4CCCC4)cnc32)cc1Cl` as the molecule, how does the growth inhibition read?
Answer: 97% (active)

Question: For `O=C(Nc1cccc(C(F)(F)F)c1)c1cc([N+](=O)[O-])cc2cn[nH]c12`, which growth inhibition is on record?
Answer: 101% (active)

Question: For `CSc1nc2cc3c(cc2n1C(=O)c1ccc(C)cc1)OCCO3`, which growth inhibition is on record?
Answer: 99% (active)

Question: With `COc1ccccc1-c1cccc(-c2cccc(NC(=O)c3ccc([N+](=O)[O-])o3)c2)n1` as the molecule, how does the growth inhibition read?
Answer: 97% (active)

Question: Which growth inhibition does the source give for `COc1ccc2ncc(C#N)c(CCN3CCC(NCc4cnc5c(c4)OCCO5)CC3)c2n1` here?
Answer: 91% (active)

Question: For `C[C@H](N[C@H]1CCCc2c1[nH]c1ccc(Br)cc21)c1ccccc1`, which growth inhibition is on record?
Answer: 96% (active)

Question: With `CS(=O)(=O)n1c(CN2CCN(c3ncc(C(F)(F)F)cc3Cl)CC2)nc2ccccc21` as the molecule, how does the growth inhibition read?
Answer: 83% (active)

Question: Which growth inhibition does the source give for `O=C(COc1ccccc1)N(Cc1ccc(-c2ccc(CNC3Cc4ccccc4C3)cc2)cc1)C1CCNCC1` here?
Answer: 100% (active)

Question: With `CN(C)S(=O)(=O)c1ccc(Nc2nc(NCCC3C=NC=N3)nc3cc[nH]c(=O)c23)cc1` (stereo not given) as the molecule, how does the growth inhibition read?
Answer: 96% (active)

Question: For `COc1ccc2nccc([C@@H](O)CN3CCC(NCc4nc5c(OCc6ccccc6)cccc5[nH]4)CC3)c2c1`, which growth inhibition is on record?
Answer: 101% (active)

Question: With `COc1ccc2ncc(F)c(CCN3CCC(NCc4cc(C)c5c(c4)OCCO5)CC3)c2n1` as the molecule, how does the growth inhibition read?
Answer: 100% (active)

Question: Which growth inhibition does the source give for `C[C@H](Cc1ccc(OCCNC[C@H](O)c2cccc(Cl)c2)cc1)NC[C@H](O)c1ccc(Cl)c(Cl)c1` here?
Answer: 83% (active)

Question: With `c1cc(CN2CCc3ccccc3CC2)cc(-c2c[nH]c3nc(NC4CCCC4)ncc23)c1` as the molecule, how does the growth inhibition read?
Answer: 99% (active)

Question: Which growth inhibition does the source give for `CCSc1ccc(C)cc1CON1C(N)=NC(N)=NC1(C)C` here?
Answer: 94% (active)

Question: For `Cc1ccc(S(=O)(=O)NC2=NC(C)(C)N(OCc3ccc(Cl)c(Cl)c3)C(N)=N2)cc1`, which growth inhibition is on record?
Answer: 88% (active)

Question: For `CC(C)n1cc2c(ccc3nc(N)nc(N)c32)n1`, which growth inhibition is on record?
Answer: 92% (active)

Question: With `CCN(CC)CCNc1nc(C=Cc2ccc(Cl)cc2)nc2cc3ccccc3cc12` as the molecule, how does the growth inhibition read?
Answer: 100% (active)

Question: Which growth inhibition does the source give for `Cc1cccc(C(=O)N2CCN(Cc3cccc(NC(=O)c4ccco4)c3)CC2)c1` here?
Answer: 94% (active)

Question: Which growth inhibition does the source give for `CC1(CCN2CCC(c3c[nH]c4cnccc34)CC2)CCCc2c(Br)cccc2C1=O` (stereo not given) here?
Answer: 101% (active)

Question: Which growth inhibition does the source give for `CC(C)N(CC(=O)c1ccc(O)c(C(=O)O)c1)Cc1ccccc1` here?
Answer: 97% (active)

Question: With `O=C(COc1ccccc1Cc1ccccc1)Nc1cc(Cl)ccc1-n1cncn1` as the molecule, how does the growth inhibition read?
Answer: 92% (active)

Question: Which growth inhibition does the source give for `Cc1ccccc1C1CCN(c2ccc(C(=O)Nc3ccccc3)cn2)CC1` here?
Answer: 95% (active)

Question: Which growth inhibition does the source give for `COc1ccc(CCNC(C)Cc2ccc(C(=O)Nc3ccc(CC(C)NCCc4cccc(Cl)c4)cc3)cc2)cc1` (stereo not given) here?
Answer: 101% (active)

Question: With `CC1(C)N=C(N)N=C(N)N1OCC1CCCCC1` as the molecule, how does the growth inhibition read?
Answer: 94% (active)

Question: With `Cc1cc(N[C@@H](CC(C)C)C(=O)NCc2cccs2)nc(Nc2ccccc2)n1` as the molecule, how does the growth inhibition read?
Answer: 100% (active)

Question: For `COc1cc(Cc2cnc(N)nc2N)cc(OCCCCCC(N)=O)c1OC`, which growth inhibition is on record?
Answer: 90% (active)

Question: For `CCn1ccc2c3c(N)nc(N)nc3ccc21`, which growth inhibition is on record?
Answer: 99% (active)

Question: For `COc1ccc(-c2ccc(NC(=O)c3ccc(C#N)cc3)cc2)cc1CN(C)CCN(C)C`, which growth inhibition is on record?
Answer: 96% (active)

Question: With `COCCN1CCC(N(Cc2ccc(-c3ccc(OC(F)(F)F)cc3)cc2)C(=O)Cn2c(CCc3cccc(F)c3F)cc(=O)c3ccccc32)CC1` as the molecule, how does the growth inhibition read?
Answer: 96% (active)

Question: Which growth inhibition does the source give for `CC(C)CCN(Cc1cncn1Cc1ccccc1F)C(=O)c1cncc(-c2ccccc2)c1` here?
Answer: 96% (active)

Question: For `Nc1cccc(CNCc2ccc(-c3ccc(-c4nc5ccc(F)cc5[nH]4)s3)cc2)c1`, which growth inhibition is on record?
Answer: 102% (active)

Question: For `CC(C)CC1c2[nH]c3ccccc3c(=O)c2CN1C(=O)OC(C)(C)C` (stereo not given), which growth inhibition is on record?
Answer: 97% (active)

Question: Which growth inhibition does the source give for `Cc1cccc(CC(N)=NCCCCCCN=C(N)Cc2cccc(C)c2)c1` here?
Answer: 97% (active)

Question: With `CN1CCN(c2ccnc3ccc(NC(=O)Nc4ccc(-c5ccccc5)cc4)cc23)CC1` as the molecule, how does the growth inhibition read?
Answer: 99% (active)

Question: For `Cc1ccc2c(OCCN3CCC(Cc4ccc5c(c4)NC(=O)CO5)CC3)cc(F)cc2n1`, which growth inhibition is on record?
Answer: 89% (active)

Question: Which growth inhibition does the source give for `Cc1nn(-c2ccc(Cl)cc2)c2[nH]c(CN3CCN(c4cccc(Cl)c4)CC3)cc(=O)c12` here?
Answer: 98% (active)

Question: Which growth inhibition does the source give for `CC(CN(C)C)C(=O)Nc1cccc(-c2ccc(-c3nc4ccccc4[nH]3)s2)c1` (stereo not given) here?
Answer: 100% (active)

Question: With `CN1CCN(CCCN(Cc2ccc(-c3cccc(CNCc4ccc5c(c4)OCO5)c3)cc2)C(=O)Nc2ccccc2)CC1` as the molecule, how does the growth inhibition read?
Answer: 101% (active)

Question: For `Cc1cnc(Nc2ccccc2)nc1N[C@@H](CCCN)C(=O)Nc1ccccc1`, which growth inhibition is on record?
Answer: 101% (active)

Question: For `CC(C)(C)SCC(O)Cn1c2ccc(Br)cc2c2cc(Br)ccc21` (stereo not given), which growth inhibition is on record?
Answer: 87% (active)
